Assay results taken from PubChem BioAssay (NCATS).
The list shows a part of the results. Results filed as inconclusive are left out. Calls of active or inactive are those of the source. Calls come from the whole dose curve; as a rule, active = well fitted inhibition curve with a large enough effect; inconclusive = small, poorly fitted or top-dose-only effect; inactive = flat fitted curve, though single readings scatter.

What follows are compounds tested against Fructose-bisphosphate aldolase A (Oryctolagus cuniculus) (UniProt P00883) (assay: qHTS Assay for Inhibitors of Fructose-1,6-bisphosphate Aldolase from Giardia Lamblia: Rabbit FBPA Selectivity (AID 2794; note: nearly all actives have a fitted effect of over 60% in size)). Settings: Rabbit muscle FBPA enzyme inhibition, selectivity counter-screen; series mostly up to 57.5 µM.
Text: NIH Chemical Genomics Center [NCGC]
NIH Molecular Libraries Probe Production centers Network [MLPCN]
Assay Provider: Osnat Herzberg, University of Maryland
The objective of this project is to obtain compounds that inhibit Giardia lamblia growth. G. lamblia is a human pathogen which afflicts impoverished nations; it is the most common cause of outbreaks of diarrhea in the United States. During the course of our study of potential drug targets in Giardia, we have identified the Class II (Zn2+ functions in electrophilic catalysis) fructose-1,6-bisphosphate aldolase (FBPA) as an excellent candidate for drug targeting. FBPA is a key glycolytic pathway enzyme, essential for G. lamblia survival. The human FBPA belongs to the Class I aldolases, which have a different substrate binding site structure and a radically different catalytic mechanism (employing a lysine-Schiff base intermediate). Therefore, affinity-based or mechanism-based inhibitors of the Giardia FBPA are expected not to interfere with the catalytic function of the human FBPA.
A glyceraldehyde-3-phosphate dehydrogenase/triose phosphate isomerase/NAD/arsenate coupled assay was adapted to the 1536-well HTP format for use in the primary screen. This was done by coupling it to a diaphorase/resazurin/resorufin reaction that can be monitored by fluorescence (excitation, 544 nm; emission, 590 nm). Compounds identified in this screen will be further evaluated by coupling the glycerol-3-phosphate/triose phosphate isomerase/NADH assay to a phenazine methosulfate/tetranitroblue tetrazolium color reaction. False positives due to the dehydrogenases and diaphorase inhibition will be eliminated, and selectivity assay will triage inhibitors of mammalian triose phosphate isomerase and the Class I FBPA. G. lamblia FBPA inhibitors identified by the in vitro analyses will be examined for growth inhibition of Giardia trophozoites, and for cytotoxicity in human cells.
This assay addresses whether hits in the primary screen are selective for […] FBPA, by using rabbit FBPA enzyme in the protocol.
Step,Parameter,Value,Description
1,Coupling enzyme reagent,2 uL,glyceraldehyde-3-phosphate
2,Compound,23 nL,3.68 nM-57.5 uM final concentration
3,Time,10 min,RT Incubation
4,Substrate/detection Reagent,2 uL,Substrate + enzyme coupling system + AmpLite Red kit
5,Time,20 min,RT Incubation
6,Detector,525 nm/598 nm (Fluorescence),ViewLux Fluorescence Read (Read 1)
1,Medium-binding black solid-bottom Kalypsys plates. FRD or Kalypsys dispenser.
2,Compound Library (10 mM ,1:5 dilution). Pin-transferred for a [final] range of 3.68 nM-57.5 uM.
4,FRD or Kalypsys dispenser, 2 uL of reaction mixture. Bottle kept at 4C and covered in foil to protect from light.
6,ViewLux Protocol 1194; Excitation filter wheel A (525/20 Pol; BODIPY TMR FP), Emission filter wheel B (598/25 S; BODIPY TMR FP S).
Keywords: Fructose-bisphosphate aldolase, FBPA , Giardia lamblia , Giardia, HTS, Inhibitors

Sequence of Fructose-bisphosphate aldolase A (Oryctolagus cuniculus) (P00883 whole entry, looked up): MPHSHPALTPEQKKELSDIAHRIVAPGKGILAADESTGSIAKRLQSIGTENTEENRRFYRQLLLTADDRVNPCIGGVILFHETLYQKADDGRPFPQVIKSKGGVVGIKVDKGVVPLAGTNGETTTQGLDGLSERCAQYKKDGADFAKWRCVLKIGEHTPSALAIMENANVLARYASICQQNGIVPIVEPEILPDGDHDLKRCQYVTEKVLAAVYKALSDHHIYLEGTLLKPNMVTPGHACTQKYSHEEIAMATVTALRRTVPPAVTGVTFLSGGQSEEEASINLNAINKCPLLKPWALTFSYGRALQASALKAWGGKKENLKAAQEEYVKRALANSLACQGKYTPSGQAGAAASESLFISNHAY

| SMILES | outcome |
| --- | --- |
| COc1ccccc1CN1CCN(Cc2cc(OC)c(OC)cc2OC)CC1 | inactive |
| Clc1cccc(CN2COc3c(cc(Cl)c4cccnc34)C2)c1 | inactive |
| CN1C(=O)/C(=C\c2ccc(-c3ccccc3)o2)SC1=S | inactive |
| O=C(CSc1cccc[n+]1[O-])c1ccc(-c2ccccc2)cc1 | inactive |
| CC1CCCN(S(=O)(=O)c2ccc(C(=O)Nc3nnc(-c4ccncc4)o3)cc2)C1 (stereo not given) | inactive |
| Cc1nc2ccc(NC(=S)N3CCC(C)CC3)cc2nc1C | inactive |
| Cc1nnc(SCC2=C(C(=O)O)N3C(=O)C(NC(=O)Cn4nc(C)c(Cl)c4C)C3SC2)s1 (stereo not given) | inactive |
| O=C1CCCN1CCCNC(=S)Nc1ccc(F)c(Cl)c1 | inactive |
| COCCN(C(=S)Nc1ccccc1OC)C1CCN(C(C)C)CC1 | inactive |
| CN(C)CCOc1ccc(Cl)cc1C(C)(C)C | inactive |
| O=S(=O)(c1ccc(NC(=S)NN=C(C2CC2)C2CC2)cc1)N1CCOCC1 | inactive |
| O=C(O)Cn1c(Cc2ccccc2)nc2ccccc21 | inactive |
| CCc1ccc2c(c1)C1(NN=C(c3ccccc3)S1)C(=O)N2 (stereo not given) | inactive |
| Oc1[nH]c2ccc(Br)cc2c1N=Nc1nn[nH]n1 | inactive |
| CCN(CC(=O)Nc1ccc(S(=O)(=O)N2CCCC2)cc1)CC(=O)Nc1cccc(OC)c1 | inactive |
| O=C(Nc1ccccc1Cl)O/N=C(/c1ccccc1)c1ccccn1 | inactive |
| C=C(C)CNC(=S)N/N=C/c1ccccc1OCC(=O)O | inactive |
| CN1CCN(CCCCOc2ccccc2-c2ccccc2)CC1 | inactive |
| Cc1cc(C)nc(N/N=C/c2ccc([N+](=O)[O-])o2)n1 | inactive |
| COc1ccc(CN2CCN(Cc3ccc(OC)c(OC)c3OC)CC2)cc1 | inactive |

| SMILES | outcome |
| --- | --- |
| O=C(N/N=C/c1ccccn1)c1cccnc1 | inactive |
| Cc1nnc(N/N=C/c2ccccn2)[nH]c1=O | inactive |
| Cc1cc(C)n(-c2ccc(Cl)c(C(=O)O)n2)n1 | inactive |
| CCS(=O)(=O)c1cc([N+](=O)[O-])c(Sc2ccccc2N)s1 | inactive |
| Cn1nnc(NC(=S)NC(=O)c2ccccc2)n1 | inactive |
| O=[N+]([O-])c1cc([N+](=O)[O-])c2cccnc2c1O | inactive |
| COC(=O)CC1=NN(c2nc(C)cc(C)n2)C(=O)C1 | inactive |
| C/C(=N\NC(N)=S)c1cccnc1 | inactive |
| CC(=O)NC1CCN(CC(=O)Nc2nccs2)CC1 | inactive |
| COc1ccc(C(=O)NC(=S)N2CCCCC2c2cccnc2)cc1OC (stereo not given) | inactive |
| Cc1cc(C)c2c(=O)[nH]c(SCC(=O)Nc3ccc(Br)cc3)nc2n1 | inactive |
| COc1ccc(OC)c(Nc2nc(-c3ccc(O)c(O)c3)cs2)c1 | inactive |
| C=CCNC(=S)/N=c1/ccccn1Cc1ccccc1 | inactive |
| COc1ccc(N=Nc2c(-c3ccc(OC)cc3)[nH]oc2=O)cc1 | inactive |
| O=c1nc(N/N=C/c2ccco2)cn[nH]1 | inactive |
| Cc1ccc(S(=O)(=O)NNC(=S)NC(C)(C)C)cc1 | inactive |
| Cc1csc(NC(=O)CN2CCCCCC2)n1 | inactive |
| Cc1ccc(OCCCCc2c(C)n[nH]c2C)cc1 | inactive |
| O=C(Nc1nnc(-c2ccco2)o1)c1ccc(S(=O)(=O)N2CCOCC2)cc1 | inactive |
| CCN1CCc2c(C#N)c(NCc3ccccc3)nc(NCCO)c2C1 | inactive |
